Measured values: publication PMC5540273 (PLoS ONE, 2017)

Tested on: T1, PRKR
T1 construct: gene EIF2AK2
Conditions: concentration: 1 μM, replicates: in singlicate; n = 1
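Also: KINOMEscan kinase panel screen.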

| SMILES | %Inh [%] |
| --- | --- |
| COc1ccc(-n2cnc3c(N)ncnc32)cc1 [SKF-97236] | 0 |
| FC(F)(F)c1ccc(-c2ncn(CCCN3CCOCC3)c2-c2ccncc2)cc1 [SB-217780] | 0 |
| CCc1nc(-c2cccc(C)c2)c(-c2ccncc2)s1 | 0 |
| COC(=O)c1c(-c2ccccc2)c2cc(Br)ccc2c(=O)n1Cc1ccc(NC(=O)CCC(=O)O)cc1 | 0 |
| Cc1ccc(-c2ccc3c(ccc4sc5c(c43)NC[C@@H](C)N=C5N(C)C)n2)cn1 | 0 |
| Cc1nnc(-c2ccc(C)c(-c3ccc(C(=O)O)cc3)c2)o1 [GW608005] | 0 |
| CCCNC(=O)Nc1ccc(Oc2ncnc3ccn(C)c23)cc1 | 0 |
| Nc1n[nH]c2nnc(-c3ccccc3)c(-c3ccccc3)c12 [GW554060] | 0 |
| COC(=O)c1c(-c2ccccc2)c2cc(Br)ccc2c(=O)n1Cc1ccc(S(C)(=O)=O)cc1 | 0 |
| O=c1cc(N2CCOCC2)nc2n(Cc3ccc(F)c(Cl)c3)ccn12 [GSK2297099] | 15 |
| COc1cc(Nc2nccc(N3CCC(NC(=O)C4COc5ccccc5O4)C3)n2)cc(OC)c1OC (stereo not drawn) [GSK1379761] | 13 |
| CCCC(=O)Nc1n[nH]c2ncc(-c3cccc4ccccc34)cc12 [SB-642057] | 29 |
| CCn1c(-c2nonc2N)nc2ccccc21 [SB-693162/GW549034] | 0 |
| O=C(Nc1n[nH]c2nc(-c3ccccc3)c(Br)cc12)C1CC1 [SB-708998] | 0 |
| Cn1c(=O)c(F)c(Nc2ccc(I)cc2F)c2c(=O)n(OC[C@H](O)CO)cnc21 | 0 |
| COc1cc2nccc(Nc3ccc(OCc4ccc(NC(C)=O)cc4)cc3)c2cc1OC.Cl [GW440135] | 0 |
| Cl.c1ccc(Cn2cnc3cc(Nc4ncnc5ccccc45)ccc32)cc1 [GW272142] | 0 |
| Nc1ncnc2c1ncn2-c1cccc2ccccc12 [SKF-97184] | 0 |

| SMILES | %Inh [%] |
| --- | --- |
| O=C(NCCNc1ccnc(Nc2ccc(F)cc2)n1)Nc1ccc2c(c1)OCO2 [GSK1379882] | 9 |
| O=C(Nc1n[nH]c2cc(-c3ccccc3F)ccc12)C1CC1 [SB-733371] | 0 |
| COc1ccc(-c2coc3ccc(-c4nnc(SCc5cccc(C#N)c5)o4)cc23)cc1 | 0 |
| Cc1nc(N(C)[C@H]2CN(C(=O)CC#N)CC[C@H]2C)c2cc[nH]c2n1 | 5 |
| Cc1cccc(-c2nc(Nc3ccc4c(cnn4C)c3)c3ccccc3n2)n1 [GW876731] | 0 |
| Cl.NS(=O)(=O)c1cccc(Nc2cc(-c3ccc(F)cc3)n[nH]2)c1 [GW824645] | 0 |
| COc1ccc(-c2cc3c(C)nc(N)nc3n([C@H]3CC[C@H](OCCO)CC3)c2=O)cn1 | 0 |
| COc1ccc(-c2cc3c(C)nc(N)nc3n([C@H]3CC[C@H](O)CC3)c2=O)cn1 | 0 |
| CN(C)c1cc(-c2ccc3c(N)n[nH]c3c2)nc(N)n1 [GSK2219329] | 5 |
| O=C1NC(=O)C(c2ccccc2)=C1Nc1cccc(O)c1 [SB-390534] | 100 |
| Fc1cccc(CSc2nnc(-c3ccc4c(c3)CCO4)o2)c1 | 0 |
| COc1cc2ncn(-c3cc(OCCCc4ccccc4)c(C(N)=O)s3)c2cc1OC [GSK205189] | 0 |
| COc1cc(Nc2ccnc3ccc(C(F)(F)F)cc23)cc(OC)c1OC [GW577382] | 0 |
| COc1cccc(-n2cnc3c(N)ncnc32)c1 [SKF-97416] | 13 |
| COc1cccc(C2=C(Nc3cccc(C(=O)O)c3)C(=O)NC2=O)c1 [SB-390770] | 0 |
| Nc1nc(N)c2nc(-c3ccccc3)[nH]c2n1 [SKF-12778] | 0 |
| CCC(=O)c1c(-c2ccccc2)c2cc(Cl)ccc2c(=O)n1Cc1cc(S(C)(=O)=O)n(CC(F)F)n1 | 0 |
| CCS(=O)(=O)c1ccc(OC)c(Nc2ncc(-c3ccc(F)cc3)o2)c1.Cl [GW591947] | 0 |
